Measurements taken from PubChem BioAssay (NCATS).
Records with an inconclusive call do not appear. Activity calls are given as the source filed them. The call rests on the fitted dose curve; in most records, active means well fitted curve in the direction sought with a large enough effect; inconclusive means small, poorly fitted or top-dose-only effect, or another doubt; inactive means no such curve, though single readings can be large; an effect the other way counts as inactive or inconclusive.

Experiments:
NIH3T3 = test: qHTS assay to identify novel small-molecules to repurpose for Merkel cell carcinoma treatment (AID 1296009); conditions: MCC and control cell lines, CellTiter-Glo viability, 72 h; at 44.8 µM (top of the series) unless noted; further: nearly all actives have a fitted effect of over 60% in size
Outline: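 Viability readout: ATP luminescence (CellTiter-Glo) after 72 hr drug exposure at 37 degree celsius. Dose-response format was 8 points for NPC and 11 points for MIPE; data normalized to in-plate controls.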

C33A = test: Primary qHTS to identify gynecologic anti-cancer compounds using libraries of approved drugs and bioactive compounds (AID 1345084); conditions: Gynecologic cancer cell panel viability, ATPlite luminescence, 48 h; series mostly up to 57.5 µM; further: nearly all actives have a fitted effect of over 55% in size
Outline: (§1)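 Cells, 1,000 per well, plated 16 h, then exposed 48 h at 37 C to compounds. Viability by ATPlite luminescence after 15 min at room temperature.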

CAOV3 = test: as above; conditions: Gynecologic cancer cell panel viability, ATPlite luminescence, 48 h; series mostly up to 57.5 µM
Outline: as §1

CASKI = test: as above; conditions: Gynecologic cancer cell panel viability, ATPlite luminescence, 48 h; series mostly up to 57.5 µM
Outline: as §1

Es-2 = test: as above; conditions: Gynecologic cancer cell panel viability, ATPlite luminescence, 48 h; series mostly up to 57.5 µM
Outline: as §1

HeLa = test: as above; conditions: Gynecologic cancer cell panel viability, ATPlite luminescence, 48 h; series mostly up to 57.5 µM
Outline: as §1

Hek293T = test: as above; conditions: Gynecologic cancer cell panel viability, ATPlite luminescence, 48 h, control line for the selectivity index; series mostly up to 57.5 µM
Outline: as §1

JEG-3 = test: as above; conditions: Gynecologic cancer cell panel viability, ATPlite luminescence, 48 h; series mostly up to 57.5 µM
Outline: as §1

OV90 = test: as above; conditions: Gynecologic cancer cell panel viability, ATPlite luminescence, 48 h; series mostly up to 57.5 µM
Outline: as §1

PA-1 = test: as above; conditions: Gynecologic cancer cell panel viability, ATPlite luminescence, 48 h; series mostly up to 57.5 µM
Outline: as §1

Tov-21-G = test: as above; conditions: Gynecologic cancer cell panel viability, ATPlite luminescence, 48 h; series mostly up to 57.5 µM
Outline: as §1

Tov112D = test: as above; conditions: Gynecologic cancer cell panel viability, ATPlite luminescence, 48 h; series mostly up to 57.5 µM
Outline: as §1

Measured: Potency

C=C1C(O)CCC2(C)CC3(OC)OC(=O)C(C)=C3CC12 (stereo unspecified)
inactive: all assays above

CC(=O)OC1(C)CC(O)C2(O)C=COC(OC3OC(CO)C(O)C(O)C3O)C12 (stereo unspecified)
inactive: NIH3T3 inactive [at 17.4 µM] | C33A | CAOV3 | CASKI | Es-2 | HeLa | Hek293T | JEG-3 | OV90 | PA-1 | Tov-21-G | Tov112D

CC(C)CC[C@@H](O)[C@](C)(O)[C@H]1CC[C@@]2(O)C3=CC(=O)[C@@H]4C[C@@H](O)[C@@H](O)C[C@]4(C)[C@H]3CC[C@]12C
inactive: all assays above

CC(C)C1(O)C=C2C(=O)CC3C(C)(C(=O)O)CCCC3(C)C2CC1 (stereo unspecified)
inactive: all assays above

COc1ccc(OC)c(C2C(C#N)=C(N)Oc3n[nH]c(-c4ccc5ccccc5c4)c32)c1 (stereo unspecified)
inactive: all assays above

OC[C@@]1(O)CO[C@@H](OC[C@H]2O[C@@H](OCc3ccccc3)[C@H](O)[C@@H](O)[C@@H]2O)[C@@H]1O
inactive: NIH3T3 inactive [at 17.4 µM] | C33A | CAOV3 | CASKI | Es-2 | HeLa | Hek293T | JEG-3 | OV90 | PA-1 | Tov-21-G | Tov112D

CCCCNc1nc(N)c2[nH]c(=O)n(Cc3ccc(OCCN(C)C)nc3)c2n1
inactive: NIH3T3 inactive; activator | C33A | CAOV3 | CASKI | Es-2 | HeLa | Hek293T | JEG-3 | OV90 | PA-1 | Tov-21-G | Tov112D

COc1cc(C[C@@]2(O)CO[C@@H](c3ccc(O[C@@H]4O[C@H](CO)[C@@H](O)[C@H](O)[C@H]4O)c(OC)c3)[C@H]2CO)ccc1O
inactive: NIH3T3 inactive [at 17.4 µM] | C33A | CAOV3 | CASKI | Es-2 | HeLa | Hek293T | JEG-3 | OV90 | PA-1 | Tov-21-G | Tov112D

Nc1nc2c(nc(Sc3ccc(Cl)cc3)n2[C@@H]2O[C@@H]3COP(=O)(O)O[C@H]3[C@H]2O)c(=O)[nH]1
inactive: all assays above

CCCCOc1nc(N)c2c(n1)N(Cc1cccc(CN3CCCC3)c1)CC(=O)N2
inactive: all assays above

CC1CCC2(C(=O)O)CCC3(C)C(=CCC4C5(C)C[C@@H](O)[C@@H](O)C(C)(CO)C5CCC43C)C2C1(C)O (stereo partly specified)
inactive: NIH3T3 inactive [at 17.4 µM] | C33A | CAOV3 | CASKI | Es-2 | HeLa | Hek293T | JEG-3 | OV90 | PA-1 | Tov-21-G | Tov112D

Cc1ncc(Cl)cc1NCc1ccc(C(=O)NC(CC2CCCC2)C(=O)NC2CC2)s1 (stereo unspecified)
inactive: all assays above

COc1cc(C(=O)OC[C@H]2O[C@@H](OC(C)(C)C(=O)O)[C@H](O)[C@@H](O)[C@@H]2O)cc(OC)c1O
inactive: NIH3T3 inactive [at 17.4 µM] | C33A | CAOV3 | CASKI | Es-2 | HeLa | Hek293T | JEG-3 | OV90 | PA-1 | Tov-21-G | Tov112D
